Assay results reported in article PMC5540273 (PLoS ONE, 2017).
Read-outs that look alike come from different tables or passages of the source.

Assays:
PLK2 = settings: concentration: 1 μM, replicates: in singlicate; n = 1
PLK3 = settings: concentration: 1 μM, replicates: in singlicate; n = 1
PLK4 = settings: concentration: 1 μM, replicates: in singlicate; n = 1
PRKCD = settings: n = 1
PRKCE = settings: concentration: 1 μM, replicates: in singlicate; n = 1
PRKCH = settings: concentration: 1 μM, replicates: in singlicate; n = 1
PRKCI = settings: n = 1
PRKCQ = settings: concentration: 1 μM, replicates: in singlicate; n = 1
PRKD1 = settings: concentration: 1 μM, replicates: in singlicate; n = 1
PRKD2 = settings: concentration: 1 μM, replicates: in singlicate; n = 1
[1] = concentration: 1 μM, replicates: in singlicate
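Note: KINOMEscan kinase panel screen.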

SMILES	%Inh (PLK2)	%Inh (PLK3)	%Inh (PLK4)	%Inh (PRKCD; [1])	%Inh (PRKCE)	%Inh (PRKCH)	%Inh (PRKCI; [1])	%Inh (PRKCQ)	%Inh (PRKD1)	%Inh (PRKD2)	%Inh (PRKCD; 1 µM)	%Inh (PRKCI; 1 µM)
C[C@@H]1CC[C@@H](C(=O)Nc2ccccc2)CN1c1cc(-c2ccc3c(N)n[nH]c3c2)nc(N)n1 [GSK2286062]	0%	0%	0%	9%	6%	14%	15%	0%	0%	23%	–	–
CCn1c(-c2nonc2N)nc2c(C#CC(C)(C)O)ncc(OCCCCN)c21.O=C(O)C(F)(F)F.O=C(O)C(F)(F)F [GSK507274]	0%	0%	0%	–	98%	97.7%	–	86%	29%	23%	91%	78%
Cc1ccc(F)c(C(=O)Nc2cccc(-c3nn4ccccc4c3-c3ccnc(Nc4cccc(F)c4)n3)c2)c1F [GSK361061]	3%	9%	10%	25%	2%	25%	0%	27%	14%	12%	–	–
COc1cccc(-c2ccc3c(NC(=O)C4CC4)n[nH]c3n2)c1 [SB-710903]	0%	0%	6%	0%	23%	10%	11%	0%	0%	0%	–	–
COc1cccc(C(=O)Nc2cccc(Oc3ccc4nc(NC(=O)C5CC5)cn4n3)c2)c1	0%	14%	5%	25%	0%	0%	40%	0%	0%	44%	–	–
Fc1ccc(-c2ncn(C3CCNCC3)c2-c2ccnc(Oc3ccc(-c4ccccc4)cc3)n2)cc1 [SB-245391]	28%	17%	27%	32%	40%	0%	54%	0%	0%	0%	–	–
Nc1ncnc2c1nc(-c1ccccc1)n2-c1ccccc1 [SKF-97293]	38%	16%	26%	14%	35%	9%	13%	0%	5%	0%	–	–
CNC(=O)c1ccccc1Nc1nc(Nc2ccc(N3CCOCC3)cc2)ncc1Cl.Cl [GSK1576028]	81%	85%	100%	24%	64%	0%	11%	84%	0%	17%	–	–
COc1cc2c(cc1OCCN1CCNCC1)ncc1c3ccc(C#N)cc3[nH]c21	22%	20%	32%	0%	19%	0%	24%	0%	0%	0%	–	–
CC(=O)N1CCN(c2ccc(Nc3nccc(-c4sc(C(C)C)nc4-c4cccc(NS(=O)(=O)c5cccc(Cl)c5)c4)n3)cn2)CC1 [GSK1660437]	5%	0%	99.8%	1%	0%	19%	13%	13%	89%	95.3%	–	–
NCCCC(NC(=O)c1cc(Br)c(-c2ccnc3[nH]ccc23)s1)c1ccccc1.O=C(O)C(F)(F)F.O=C(O)C(F)(F)F (stereo not shown) [GSK1287544]	14%	0%	0%	95.6%	92.5%	94.7%	31%	75%	29%	36%	–	–
c1ccc(-c2n[nH]cc2Nc2ccnc3ccccc23)nc1 [GW694077]	0%	0%	48%	0%	22%	0%	48%	0%	91.8%	96.2%	–	–
Nc1ncc(-c2cccnc2)c2scc(-c3ccc4c(c3)CCN4C(=O)Cc3ccccc3)c12 [GSK683281]	0%	0%	15%	25%	0%	33%	33%	14%	23%	73%	–	–
Cc1occc1-c1ncc(OC[C@@H](N)Cc2c[nH]c3ccccc23)cc1-c1ccc2[nH]nc(C)c2c1.O=C(O)C(F)(F)F [GSK682037]	0%	0%	0%	100%	99.8%	97.5%	28%	97.7%	90%	99.6%	–	–
CC(=O)Nc1nc2cnc(Nc3cc(NC(=O)c4cccc(C5(C#N)CC5)c4Cl)ccc3C)nc2s1	4%	0%	0%	29%	0%	0%	0%	39%	0%	4%	–	–
O=C(Nc1cccc(-c2nn3ncccc3c2-c2ccnc(Nc3ccccc3)n2)c1)c1c(F)cccc1F [GSK198271]	55%	82%	1%	0%	8%	16%	9%	48%	27%	20%	–	–
